High-throughput results from PubChem.
Only some compounds are listed: those with a hit (about 4.7% of all), similar ones and a draw of the others.
D1 agonist: agonists of human D1 dopamine receptor; HEK293 T-REx D1 cells, calcium flux, agonist mode; activation, % at 2 µM; P21728; actives 1% (n = 360,000); also: 0% is about no effect
Target sequence (P21728 whole entry, looked up): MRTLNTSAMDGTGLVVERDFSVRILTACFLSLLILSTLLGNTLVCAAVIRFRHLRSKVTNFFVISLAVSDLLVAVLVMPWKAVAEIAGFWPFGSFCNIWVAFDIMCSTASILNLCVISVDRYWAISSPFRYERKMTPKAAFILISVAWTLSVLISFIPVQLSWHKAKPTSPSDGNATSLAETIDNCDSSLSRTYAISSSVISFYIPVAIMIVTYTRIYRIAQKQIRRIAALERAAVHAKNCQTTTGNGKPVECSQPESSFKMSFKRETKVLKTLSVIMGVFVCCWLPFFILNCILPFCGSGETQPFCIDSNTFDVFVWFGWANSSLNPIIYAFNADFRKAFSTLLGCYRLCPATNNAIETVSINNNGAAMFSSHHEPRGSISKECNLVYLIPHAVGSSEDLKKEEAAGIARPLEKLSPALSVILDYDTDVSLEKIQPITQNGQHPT
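Agonism was scored from calcium flux recorded over 180 s (1 read/s) after pintool compound addition, following a 10-cycle baseline. Cells were inducible force-coupled HEK293 TREx D1, plated overnight at 30 C and loaded with no-wash calcium dye.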
TRHR enhancer: allosterically enhances the human TRH receptor; P34981; TRHR cells, fluo-8 calcium fluorescence, EC20 TRH enhancement; enhancement, % at 2 µM; actives 0.66% (n = 360,000); in the data active = enhancement above about 30%; also: 0% is about no effect
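Enhancer read-out: after compound pinning and an initial kinetic agonist-mode read, an EC20 of TRH (10 nM final) was injected and fluo-8 calcium signal (Ex 480/Em 530) followed at 1 s/cycle for 100 cycles in TRHR-expressing cells.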
D1 PAM: enhances dopamine response at the human D1 receptor; HEK293 TREx D1 cells, calcium flux, dopamine EC20 potentiation; P21728; potentiation, % at 10 µM; actives 0.036% (n = 360,000); in the data active = potentiation above about 30%; also: 0% is about no effect
D1 antag: human D1 dopamine receptor antagonism; HEK293 TREx D1 cells, calcium flux, dopamine EC80; stronger effect = lower value; activity change, negative = inhibition, % at 10 µM; actives 3.2% (n = 360,000); in the data active = activity change below about -30%; also: % is scaled to controls: 0 for no effect and ±100 for the full control effect
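Compound effects on dopamine-evoked calcium signalling were measured in tetracycline-induced HEK293 Trex D1 cells. Dopamine at EC80 followed a 180 s compound pre-read, and fluorescence was tracked kinetically for 180 s more.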
TRHR agonist: activates the human TRH receptor; P34981; TRHR cells, calcium flux fluo-8, FDSS agonist mode; actives 0.18% (n = 360,000); AID 493084; activation, % at 2 µM; also: 0% is about no effect
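TRHR-expressing cells loaded with fluo-8 calcium dye; 23 nL library compound pin-transferred, kinetic FDSS fluorescence (Ex 480/Em 530) recorded about 180 s for agonist-induced calcium release, before a 10 nM TRH EC20 addition for potentiator mode.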
Active calls of the source: *; . = no result shown; ! = not active in a repeat. Rule as the data show it, unless noted: active = activation above about 30%; inactive = the rest.

SMILES | D1 agonist | TRHR enhancer | D1 PAM | D1 antag | TRHR agonist
Fc1ccc(CCN2CCN=C2Nc2ccccc2)cc1 | 35* | -1 | -8 | -15 | 8
Cc1ccc(S(=O)(=O)c2cn(Cc3cccc(C)c3)c3cc4c(cc3c2=O)OCO4)cc1 | 15 | 7 | -4 | -9 | -1
COc1ccnc(N=CNOCc2cccc(Cl)c2Cl)c1C#N | 0 | -1 | -5 | -58* | -1
O=C(NCc1ccccc1)C(c1ccccc1)N(Cc1ccc2c(c1)OCO2)C(=O)Cc1cccs1 (centres undefined) | 34* | 7 | -6 | -7 | -1
COc1ccc(NC(=O)NNS(=O)(=O)c2ccc(Br)cc2)cc1 | 12 | -5 | 2 | 5 | -1
CC(NS(=O)(=O)c1ccc(Cl)cc1)C(=O)OCC(=O)Nc1ccc(N(C)C)cc1 (centres undefined) | 1 | 1 | -1 | -45* | 0
CCOc1ccc(C2CC(=O)NC(NC(=O)c3cccc(Cl)c3)=N2)cc1 (centres undefined) | 2 | -7 | 0 | 10 | 0
COc1ccc(-n2ncc3c(NCCCn4ccnc4)ncnc32)cc1 | -1 | 17 | 3 | -11 | 0
Cc1ccc2nc(N=C(N)N)nc(C)c2c1 | 1 | -9 | -9 | -52* | 0
CC(C)CNC(=S)N1CCC(Cc2ccccc2)CC1 | 1 | 10 | -3 | -36* | 0
c1ccc(CNCc2nnc(-c3cc4ccccc4[nH]3)o2)cc1 | 5 | 0 | 0 | 12 | 1
COc1ccc(-c2nc(C(N)=O)c3c(n2)n(-c2ccccc2OC)c(=O)n3C)c(OC)c1 | 8 | 5 | -4 | 2 | 0
CC(C)c1ccc(NC(=O)CC2NCCNC2=O)cc1 (centres undefined) | 0 | -6 | -1 | -6 | 1
COc1cc(/C=C2/SC(=Nc3ccc(O)cc3)NC2=O)cc(OC)c1O | 47* | 6 | -4 | -5 | 70*
Cc1cccc(-n2ncc3c(NCCCN4CCCC4=O)ncnc32)c1 | 9 | 6 | -2 | 4 | 0
Cc1cc(C)nc(-n2nc(C)c3c2NC(=O)CC3c2cccc(O)c2)n1 (centres undefined) | 2 | -5 | 1 | 8 | 0
COC(=O)c1ccc(N2CCN(CC(=O)c3ccc(-c4ccccc4)cc3)CC2)c([N+](=O)[O-])c1 | 2 | -2 | -8 | -34* | 0
O=C(Cn1ncc(Cl)c(Cl)c1=O)Nc1ccc2c(c1)OCO2 | 0 | 2 | -9 | -50* | 0
Fc1ccccc1CNC(=S)Nc1cccc(C(F)(F)F)c1 | 25 | -5 | -19 | -44* | 2
CCOc1cc(C2C(C(=O)OC)=C(C)NC3=C2C(=O)c2ccccc23)cc(Br)c1OCC (centres undefined) | 0 | 4 | 0 | -8 | 0
O=C(O)c1ccc(S(=O)(=O)NCc2cccnc2)cc1 | 2 | 35* | -2 | 2 | 0
CCCN1C(=O)/C(=C/c2c(NCCCOC(C)C)nc3c(C)cccn3c2=O)SC1=S | 44* | 4 | 1 | -21 | 15
Cn1ccc(C(=O)Oc2ccc(C(=O)Nc3ccc(F)cc3F)cc2)n1 | 12 | -4 | -3 | -44* | 1
O=C(Nc1nnc(C(F)(F)F)s1)c1ccc(Br)s1 | 37* | -8 | -7 | -43* | 5
CCOc1ccc(-c2nc(Cn3c(=O)cc(-c4ccccc4)c4c(C)nn(C)c43)c(C)o2)cc1OC | 0 | -3 | -6 | 1 | 0
SMILES | D1 agonist | TRHR enhancer | D1 PAM | D1 antag | TRHR agonist
Fc1ccc(/C=C\c2nccc3c2[nH]c2ccccc23)cc1 | 0 | 3 | -4 | -5 | 0
CCCOc1ccc(NC(=O)CC2C(=O)N(c3ccc(Cl)cc3)C(=O)N2CCc2ccncc2)cc1 (centres undefined) | 27 | -5 | -3 | -35* | 2
CCCCOc1nnc(-c2ccc(OCC)cc2)c2ccccc12 | -2 | 2 | -5 | -15 | 0
Cc1ccc(C(=O)Nc2ccccc2C(=O)OCc2cc(=O)n3nc(C4CC4)sc3n2)cc1 | 0 | 1 | 0 | -6 | 0
CC(C)OC(=O)CSc1nc2ncccc2[nH]1 | 6 | -2 | 1 | -3 | 1
CC(=O)c1c(C)[nH]c(C(=O)CN2C(=O)NC(C)(c3ccc(C)cc3)C2=O)c1C (centres undefined) | 33* | 5 | -6 | 9 | 5
Cc1nc(-c2ccc(F)cc2)c(CC(=O)N(C)CC(=O)Nc2ccccc2Cl)s1 | 1 | -6 | 2 | 4 | 0
Cc1cc(NC(=O)CSCC(=O)N(C)Cc2cccc(Cl)c2)no1 | 3 | -2 | -11 | -18 | 0
COc1cccc(-c2nnc(-c3cc4cc(Cl)ccc4oc3=O)o2)c1 | 1 | -5 | -3 | 31 | 1
CC1CCN(CC(O)COc2ccc(F)cc2)CC1 (centres undefined) | 2 | -6 | . | -49* | 1
Cc1ccc(S(=O)(=O)N2CCOCC2)cc1NC(=O)c1cc2c(s1)CCC2 | 0 | -3 | -1 | -3 | -1
CCOc1ccc(NC(=O)NC(=O)N(C(C)C)S(C)(=O)=O)cc1 | 4 | -1 | -4 | -35* | 1
C=CCc1cccc(/C=N/n2cnnc2)c1O | 12 | 32* | -6 | -9 | 0
O=C(N/C(=C\c1cccnc1)C(=O)N1CCOCC1)c1ccco1 | 1 | 6 | -6 | -33* | 1
CCN(C(=O)COC(=O)c1ccc(OCc2c(C)noc2C)cc1)c1ccccc1 | 2 | 1 | 3 | 7 | 0
COc1cccc(-n2c(SCC#N)nnc2-c2cnccn2)c1 | 1 | -7 | 3 | -9 | 0
CCN(CC)c1ccc2cc(-c3nnc(-c4ccncc4)o3)c(=O)oc2c1 | 199* | 12 | -9 | -18 | 285*
Cc1ccc(Oc2nccc(-c3ccc(Cl)cc3)n2)cc1 | 26 | 2 | -19 | -30* | 0
Nc1cccc(CP(=O)(c2ccccc2)c2ccccc2)c1 | 1 | 31* | -4 | 3 | 0
Cc1nn2c(CN(C(=O)COc3ccccc3)c3ccccc3)nnc2c2ccccc12 | 2 | 40* | 2 | 0 | 2
O=C(/C=C/c1ccccc1O)c1ccc(Cl)cc1 | 3 | 8 | -2 | -12 | 1
CCOC(=O)c1ccc(NC(=O)CN2CCN(C(=O)c3ccco3)CC2)cc1 | 7 | 0 | -6 | 10 | 0
COc1ccc(-c2cc(C)no2)cc1S(=O)(=O)NCC1CCN(Cc2cc(C)ccc2C)CC1 | 15 | -1 | -6 | 0 | 1
COc1ccc(-c2nc(CSc3nnc(C)n4c3cc3oc(C)cc34)c(C)o2)cc1OC | 0 | 7 | -3 | -10 | 0
COc1ccc(CCC(=O)Nc2cccc(S(=O)(=O)N3CCCCCC3)c2)cc1OC | 10 | -7 | -4 | -31* | 0
O=C(NNc1ccc([N+](=O)[O-])cc1)c1ccccc1Cl | 9 | 3 | -4 | -52* | 0
COC(=O)C1CCN(c2nc3ccccc3nc2C(C#N)C(=O)NCCc2ccccc2)CC1 (centres undefined) | 2 | 4 | -1 | -35* | 1
